Unmarked numbers belong to inactive results. Active and inactive are the calls of the source.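 The calls were made as follows, unless noted: active = mean inhibition above 46.68%, the untreated control wells mean plus 3 SD; inactive = the rest.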
Key:
[1] = target: Nuclear receptor coactivator 1 (Homo sapiens) (UniProt Q15788); assay: NCOA1 GAL4-fusion reporter inhibition – cell-based, luminescence, quadruplicate, confirmation (AID 588820); details: HEK293 GAL4-SRC1 luciferase reporter, at 3.6 µM, active compounds read high;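 also: 0% = DMSO wells and 100% = gossypol 36 µM treated wells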
Nuclear receptor coactivator 1 (Homo sapiens), sequence (Q15788 whole entry, looked up, the tested form may be a part): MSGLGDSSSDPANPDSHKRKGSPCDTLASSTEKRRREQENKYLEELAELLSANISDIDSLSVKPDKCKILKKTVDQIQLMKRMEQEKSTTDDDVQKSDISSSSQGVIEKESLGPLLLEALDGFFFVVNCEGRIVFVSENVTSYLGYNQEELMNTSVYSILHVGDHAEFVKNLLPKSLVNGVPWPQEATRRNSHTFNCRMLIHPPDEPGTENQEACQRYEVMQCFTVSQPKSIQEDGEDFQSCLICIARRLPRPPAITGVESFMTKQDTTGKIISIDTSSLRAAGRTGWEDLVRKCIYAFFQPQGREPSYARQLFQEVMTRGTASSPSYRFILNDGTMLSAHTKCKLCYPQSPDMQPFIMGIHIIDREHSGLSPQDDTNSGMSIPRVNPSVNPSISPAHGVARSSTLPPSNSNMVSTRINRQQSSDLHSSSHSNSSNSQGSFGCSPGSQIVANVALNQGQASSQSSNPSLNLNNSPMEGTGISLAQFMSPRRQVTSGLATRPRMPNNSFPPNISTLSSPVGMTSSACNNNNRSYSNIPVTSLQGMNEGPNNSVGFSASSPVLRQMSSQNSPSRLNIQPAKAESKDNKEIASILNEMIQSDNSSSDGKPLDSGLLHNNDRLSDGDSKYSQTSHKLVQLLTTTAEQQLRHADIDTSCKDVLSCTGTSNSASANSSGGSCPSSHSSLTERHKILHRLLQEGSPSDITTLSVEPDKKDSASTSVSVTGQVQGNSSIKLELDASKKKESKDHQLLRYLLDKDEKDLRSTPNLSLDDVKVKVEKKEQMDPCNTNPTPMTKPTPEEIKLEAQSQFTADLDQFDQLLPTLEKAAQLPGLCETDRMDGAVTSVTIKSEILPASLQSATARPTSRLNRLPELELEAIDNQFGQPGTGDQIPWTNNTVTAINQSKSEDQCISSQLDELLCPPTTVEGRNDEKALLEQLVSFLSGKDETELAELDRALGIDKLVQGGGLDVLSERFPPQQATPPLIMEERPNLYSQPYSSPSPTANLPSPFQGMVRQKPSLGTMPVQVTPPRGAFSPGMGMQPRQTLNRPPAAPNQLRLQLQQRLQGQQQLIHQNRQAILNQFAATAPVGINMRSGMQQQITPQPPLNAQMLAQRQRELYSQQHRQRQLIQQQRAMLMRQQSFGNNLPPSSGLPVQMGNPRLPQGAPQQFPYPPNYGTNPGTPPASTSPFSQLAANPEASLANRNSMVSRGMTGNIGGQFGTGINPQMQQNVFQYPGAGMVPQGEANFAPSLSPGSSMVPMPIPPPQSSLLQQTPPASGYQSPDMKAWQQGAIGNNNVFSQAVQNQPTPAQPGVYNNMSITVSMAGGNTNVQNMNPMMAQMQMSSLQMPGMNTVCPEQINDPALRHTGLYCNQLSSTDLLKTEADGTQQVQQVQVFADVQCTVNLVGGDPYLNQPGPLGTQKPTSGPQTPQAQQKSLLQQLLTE

[2] = repression of VP16-driven luciferase reporter – cell-based, luminescence, high throughput, counter-screen for SRC1 inhibitor project (AID 588824; in the data active = inhibition above about 25%); details: cell-based VP16 transactivation luciferase luminescence; at 3.6 µM; active compounds read high

SMILES	inhibition [1]	inhibition [2]
O=C(NCc1ccccc1)C(c1ccccc1)N(Cc1cccs1)C(=O)c1cnccn1 (centres undefined)	-71.6%	-20.6%
O=C(CSc1nc(-c2cccs2)cc(C(F)(F)F)n1)Nc1cc(OCC(F)(F)C(F)F)cc([N+](=O)[O-])c1	17.1%	-0.51%
CCN(CC)c1ccc(/C=N/Nc2nc3ccccc3[nH]2)c(O)c1	-7.34%	3.82%
O=C(c1ccccc1)N1CCN(Cc2ccc3c(c2)OCO3)CC1	0.9%	3.86%
COc1ccc(S(=O)(=O)N(C)C[C@H]2Oc3c(NC(=O)Nc4c(C)noc4C)cccc3C(=O)N([C@H](C)CO)C[C@@H]2C)cc1	6.86%	9.48%
O=C(Nc1ccc2c(c1)N(S(=O)(=O)c1cccs1)CCC2)c1c(F)cccc1F	-8.08%	-5.05%
COc1ccc(C(=O)NNC(=O)C(=O)N2CCCCC2)cc1OC	-5.24%	-0.82%
CC(=O)N1CN(C2CCCC2)Cc2c1sc1c2CCCC1	6.63%	14.4%
CCCCCCCC[n+]1c(C)n(-c2ccccc2)c2ccc(NC(C)=O)cc21	15.6%	19.2%
C[C@H]1CN([C@@H](C)CO)C(=O)CCCn2nncc2CO[C@H]1CN(C)C(=O)C1CCCCC1	-19.8%	-11.3%
CC(C)Oc1ccc(C(=O)Nc2nc3ccccc3[nH]2)cc1	-74.9%	-39.4%
COC(=O)C(=N/Nc1ccccc1C(=O)OC)/C(C)=N/O	-2.93%	-4.44%
CCOCCOC(=O)c1[nH]c2c(c1C)C(=O)CC(c1cc(OC)c(OC)c(OC)c1)C2 (centres undefined)	-15.9%	13.5%
Cc1ccc(NC(=O)c2cnc(N3CCN(c4ccccn4)CC3)c3ccccc23)c(Br)c1	-15.2%	17.7%
Cc1nnc(N2CCN(Cc3ccccc3)CC2)[nH]c1=O	-4.97%	-7.63%
O=C(NC(=S)NCC1CCCO1)c1ccccc1[N+](=O)[O-] (centres undefined)	-12.7%	-12%

SMILES	inhibition [1]	inhibition [2]
O=C(N[C@H]1c2ccccc2C[C@H]1O)[C@H]1O[C@@H](n2ccc(=O)[nH]c2=O)[C@H](O)[C@@H]1O	-26.1%	-8.81%
c1ccc(-c2nc(NCCCn3ccnc3)c3ccccc3n2)cc1	-10.8%	-2.43%
COc1ccc(OC)c(/C=N/NC(=O)c2cc3c(OC)cccc3[nH]2)c1	-19.2%	-10%
CCCCc1ccc(NC(=O)c2ccc(N(C)S(C)(=O)=O)cc2)cc1	-25.4%	31.3% (active)
Cc1ccc(S(=O)(=O)N(C)C)cc1NC(=O)COC(=O)CCC1CCCC1	8.06%	5.41%
O=C1NC(=S)N/C1=C/c1ccc2c(c1)OCO2	10.2%	16.3%
CCCCCCn1c(NCC)nc2c1c(=O)n(C)c(=O)n2C	-1.77%	35.5% (active)
Cc1ccc(C2C3=C(CC(C)(C)CC3=O)OC3=C2C(=O)CC(C)(C)C3)cc1	0%	3.31%
CC[C@H](C)[C@H](NC(N)=O)C(=O)NCCc1ccc(OC)c(OC)c1	-11%	-10.9%
CN(C)CCNC(=O)c1cccc2nc3c(ccc4ccccc43)nc12	30.5%	40.4% (active)
CS(=O)(=O)c1ccc(NC(=O)CCN2C(=O)C3CCCCC3C2=O)cc1 (centres undefined)	-9.83%	-10.5%
c1ccc(CC2CCN(c3ncnc4sccc34)CC2)cc1	-13.8%	29.4% (active)
Cc1ccc(C)c(S(=O)(=O)N2CCN(C(=O)C3CCN(C(=O)c4ccc(F)cc4)CC3)CC2)c1	-10.9%	1.93%
CC(C)N1C(=O)/C(=C\c2nc3ccccc3c(=O)n2-c2ccccc2)c2ccccc21	7.4%	24.2%
CCC(C)c1ccc(S(=O)(=O)Nc2cccnc2)cc1 (centres undefined)	-9.79%	-4.32%
COc1ccc(C(=O)Cn2c(Br)nc3c2c(=O)n(C)c(=O)n3C)cc1	-2.41%	11.5%
